In the supplement of paper PMC7530171:
Where “and” joins values, the source holds several entries; their conditions need not be identical. Equal values may be shown once. Where a name gives a salt, the structure may show the parent alone. ± gives the standard deviation.

system: THP-1 macrophages infected with Mycobacterium tuberculosis H37Rv; test: intracellular M.tb growth inhibition relative to DMSO (0) and 4 uM bedaquiline (100); higher = stronger inhibition of intracellular bacterial growth; conditions: 10 µM; 4 days
Method: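 OICR kinase inhibitor library screened in duplicate at 10 uM against THP-1 macrophages (PMA-differentiated) infected with M. tuberculosis H37Rv-pTEC27 (tdTomato RFP), 4 days at 37 C. Rows with complete host cell loss (placeholder inhibition 0, cell loss 100) were removed.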

| SMILES | intracellular M.tb growth inhibition |
| --- | --- |
| Cc1cc(Nc2nc(N[C@@H](C)c3ncc(F)cn3)ncc2Cl)[nH]n1 | -234 ± 120% |
| COc1cc2c(Oc3ccc4[nH]c(C)cc4c3F)ncnc2cc1OCCCN1CCCC1 [Cediranib] | 6.57 ± 9.3% |
| O=C(O)c1cc(N(Cc2ccccc2O)Cc2cc(O)ccc2O)ccc1O [Lavendustin A] | 10.4 ± 41% |
| COc1cccc2cc(-c3nc([C@H]4CC[C@H](C(=O)O)CC4)n4ncnc(N)c34)[nH]c12 [OSI-027 hydrochloride] | -318 ± 370% |
| COc1cccc(-c2cc(=O)c3ccccc3o2)c1N | 27.4 ± 15% |
| O=C(Nc1nc2ccccc2n1CCN1CCOCC1)c1cccc([N+](=O)[O-])c1 [IRAK-1/4 Inhibitor I] | 13.1 ± 7.2% |
| Cn1cc(-c2ccc3nnc(C(F)(F)c4ccc5ncccc5c4)n3n2)cn1 | -109 ± 120% |
| CCn1c(-c2nonc2N)nc2c(C#CC(C)(C)O)ncc(OC[C@H]3CCCNC3)c21 | -124 ± 170% |
| Nc1ncnc2n[nH]c(Nc3ccc(F)cc3)c12 | -2.38% and 4.47% |
| C[C@@H](Oc1cc(-c2cnn(C3CCNCC3)c2)cnc1N)c1c(Cl)ccc(F)c1Cl | -114 ± 120% |
| NC(=O)Nc1sc(-c2ccc(F)cc2)cc1C(N)=O | -19 ± 13% |
| CC#CC(=O)Nc1cc2c(Nc3ccc(F)c(Cl)c3)ncnc2cn1 | -68.3 ± 97% |
| COc1cc2ncnc(Nc3ccc(O)cc3)c2cc1OC [Janex-1] | -138 ± 210% |
| C[C@]1(O)C[C@@H](c2nc(-c3ccc4ccc(-c5ccccc5)nc4c3)c3c(N)nccn32)C1 | 39.2 ± 24% |
| COc1cc2ncnc(Nc3cccc(Br)c3)c2cc1OC | -64 ± 39% |
| O=C1Nc2ccc(I)cc2/C1=C/c1cc(Br)c(O)c(Br)c1 | 9.15 ± 48% |
